# Source: PubChem BioAssay (several laboratories)
# Only some compounds are listed: those with a hit (about 3.1% of all), similar ones and a draw of the others.
# TWEAK Fn14 block: blocks TWEAK-Fn14 interaction in a reporter cell assay; TWEAK-stimulated Fn14 reporter cells, luciferase luminescence, 8 h; inhibition, % at 10 µM; 2% of 360,000 active; AID 1159606; in the data active means inhibition above about 50%
# LGR2 antag: inhibitors of bursicon-induced Drosophila LGR2 receptor cAMP signaling; 0.35% of 380,000 active; AID 720647; inhibition, % at 9.99 µM; HEK293 LGR2, CRE-luciferase, bursicon-stimulated, 4 h;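 active means drop in luminescence signal, shown as inhibition above about 50% in the replicate tests, limit read from the data, passing the limit was not always enough; inconclusive means probably only some replicates passing the limit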;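 further: agonist challenge used bursicon conditioned medium at about half maximal strength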
# TROY NFkB inh: blocks TROY-dependent signaling in reporter cells; Q293 LMP1-TROYcd NF-kB luciferase reporter, 4 h; inhibition, % at 10 µM; 0.98% of 360,000 active; AID 1347056;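 active means compounds whose plate-normalised and pattern-corrected inhibition of the luciferase reporter signal at the single screening dose is 50% or more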
# PAX8 inh HTS: inhibitors of PAX8 transcriptional activity in RMG-I cells; RMG-I TPO-luciferase reporter, SteadyGlo, 24 h; inhibition, % at 12.6 µM; 1.2% of 360,000 active; AID 652154;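 active means mean replicate inhibition at least 60% with every replicate also reaching 60%; inconclusive means only one of the two criteria is met; inactive means mean below 60% and not all replicates reaching 60%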;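 further: luciferase light reporting Pax8 driven TPO promoter activity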
# EBV LMP1 NFkB: Epstein-Barr LMP1 NF-kappaB reporter inhibition; LMP1-induced NF-kappaB luciferase reporter cells, luminescence; 0.69% of 350,000 active; AID 504558; inhibition, % at 12.5 µM; in the data active means inhibition above about 41%; inconclusive means no clear call, values can overlap the other calls
# EWS-Fli block: inhibitors of EWS/Fli oncoprotein transcriptional activity. A673 NR0B1-luciferase reporter, viability-normalised. inhibition, % at 12.6 µM. 0.67% of 350,000 active;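 active means mean inhibition of at least 50% after viability correction, with every replicate also passing that limit; inconclusive means mean reaches 50% but only one of two replicates passes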;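 further: firefly luciferase signal divided by Alamar Blue viability fluorescence both relative to DMSO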
# Numbers stand for hits; – = inactive; ? = inconclusive; · = not tested or not shown.
SMILES,TWEAK Fn14 block,LGR2 antag,TROY NFkB inh,PAX8 inh HTS,EBV LMP1 NFkB,EWS-Fli block
COc1ccc(NC(=O)N(C)C[C@H]2Oc3ccc(NS(=O)(=O)c4ccc(OC)cc4)cc3CC(=O)N([C@H](C)CO)C[C@@H]2C)cc1,·,–,·,–,·,–
C=CCn1c(SCc2ccc(C(=O)Nc3nccs3)cc2)nnc1-c1ccc(C)c(Cl)c1,92,–,–,–,–,·
C[C@@H](O)C#Cc1ccc2c(c1)O[C@H](CN(C)Cc1ccc(-c3ccccc3)cc1)[C@@H](C)CN([C@@H](C)CO)S2(=O)=O,·,–,·,103,·,–
CCn1cc(C2Nc3ccccc3C(=O)N2O)c(C)n1 (stereo not drawn),–,–,–,·,47.3,·
Clc1ccc(-c2nnc(-c3ccccc3)o2)c(Cl)c1,63,·,–,·,–,·
C[C@H](O)[C@@H]1CN2CCc3c([nH]c4ccc(-c5ccc6c(c5)OCO6)cc34)[C@@H]2C[C@@H]1N(C)C(=O)NC1CCCCC1,–,–,–,90,–,–
O=C(CCC(=O)c1cccs1)NCc1ccc(F)cc1,–,·,–,–,–,·
C[C@H]1CCCCO[C@@H](CN(C)Cc2ccc(C(F)(F)F)cc2)[C@@H](C)CN([C@@H](C)CO)C(=O)c2cc(NC(=O)c3ccccc3)ccc2O1,·,–,·,87,·,–
CCCCC(=O)Nc1nnc(C)s1,–,·,–,·,–,·
N/C(=N\OC(=O)c1cccc(C(F)(F)F)c1)c1cnccn1,–,–,–,–,–,–
O=C1/C(=C/c2ccccc2[N+](=O)[O-])COc2ccccc21,94,91,–,61,?,–
O=C(NC1CCCCC1)C12CC3CC(C1)CC(n1cncn1)(C3)C2,–,–,–,·,78,·
CC(c1ccccc1)N1C(=O)c2ccc(C(=O)Nc3ccc(Br)cc3C(=O)O)cc2C1=O (stereo not drawn),–,–,64,–,–,–
COc1ccc(OC)c(NC(=O)C2(C)CCN2C(=O)Cc2ccc(Cl)cc2Cl)c1 (stereo not drawn),65.4,–,–,–,·,–
C[C@H](O)C#Cc1cnc2c(c1)C(=O)N([C@H](C)CO)C[C@@H](C)[C@@H](CN(C)Cc1ccc(-c3ccccc3)cc1)O2,–,–,–,65,–,–
C[C@@H]1CN([C@H](C)CO)C(=O)Cc2cc(NC(=O)Nc3ccc(C(F)(F)F)cc3)ccc2O[C@@H]1CN(C)Cc1ccc(C(=O)Nc2ccccc2N)cc1,·,–,·,·,·,–
Cc1cc(C(=O)NC2CC(C)(C)Cc3c2cnn3-c2ccccc2)n(C)n1 (stereo not drawn),–,–,–,–,–,·
CC(=O)N1[C@H](CN(C(=O)c2ccc(F)cc2)C(C)C)[C@@H](c2ccccc2)[C@@H]1CO,·,–,·,–,·,–
Cc1ccc(NS(=O)(=O)c2cc([N+](=O)[O-])ccc2NNC(=S)Nc2cccc(Cl)c2)c(C)c1,–,·,62,·,–,·
CCOn1c(=O)c(C)[n+]([O-])c2ccccc21,85,·,·,·,–,·
CC(C)C#Cc1cnc2c(c1)C(=O)N([C@H](C)CO)C[C@@H](C)[C@@H](CN(C)C(=O)Nc1ccccc1F)O2,·,–,·,·,·,–
Cc1nc2sc(-c3ccccc3)cc2c(=O)n1N,94,81,61,–,62,69
C[C@H]1CN([C@@H](C)CO)C(=O)CCCn2nncc2CO[C@H]1CN(C)C(=O)Nc1ccc(-c2cccs2)cc1,·,–,·,66,·,–
C[C@H]1CCCCO[C@H](CN(C)S(=O)(=O)c2cccs2)[C@@H](C)CN([C@@H](C)CO)C(=O)c2cc(NS(=O)(=O)c3ccc(F)cc3)ccc2O1,·,–,·,–,·,–
CC(C)c1ccc(-c2csc3ncnc(N4CCN(C)CC4)c23)cc1,51,–,–,–,49,–
SMILES,TWEAK Fn14 block,LGR2 antag,TROY NFkB inh,PAX8 inh HTS,EBV LMP1 NFkB,EWS-Fli block
Cc1cc(C(=O)COC(=O)c2n[nH]c3ccccc23)c(C)n1C,–,·,–,·,–,·
O=C1c2ccccc2C(=O)N1Nc1ccccc1,–,–,–,·,–,·
O=C(Nc1cccc(S(=O)(=O)Nc2ccc(Cl)cc2)c1)c1cc2c(s1)CCCC2,83.5,–,–,–,–,·
O=S(=O)(O)CCS,–,–,–,–,–,–
Oc1cccc2ccc(/C=C/c3ccccc3Cl)nc12,95,–,74,–,–,–
CCCNC(=O)C(=O)Nc1ccc2c(c1)N(S(=O)(=O)c1cccs1)CCC2,–,–,–,–,–,–
CNC[C@@H]1OCCCC[C@@H](C)Oc2ccc(NC(=O)CCC(F)(F)F)cc2C(=O)N([C@H](C)CO)C[C@H]1C,·,–,·,–,·,–
CCCCCCNC(=O)O[C@H]1Cn2c(=O)ccc(=O)n2[C@@H]2CN(S(=O)(=O)c3ccc(C)cc3)C[C@]12O,89,–,–,77,–,71
